The test system of one assay is HB3. As to the kind of experiment: qHTS profiling for inhibitors of Plasmodium falciparum proliferation (AID 504749). The conditions noted are these: P. falciparum in erythrocytes, SYBR Green DNA, 72 h; series mostly up to 28.7 µM. The procedure, abridged:
(§1)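 In a 72 h erythrocytic culture (37 C, humidified, 5% CO2) at 2.5% hematocrit and 0.3% starting parasitemia, compounds were tested; SYBR Green I in detergent lysis buffer stained parasite DNA overnight.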
(In general: Quantitative high-throughput screening tests each substance at several concentrations.)

For a further assay, the system named is ICS. The description is as above. To be noted: P. falciparum in erythrocytes, SYBR Green DNA, 72 h; series mostly up to 28.7 µM. The procedure, abridged:
as §1

The subject of another assay is JCK. Described as above. The conditions noted are these: P. falciparum in erythrocytes, SYBR Green DNA, 72 h; series mostly up to 28.7 µM. The procedure, abridged: as §1
The subject of a further assay is N140. The assay is described as above. To be noted: P. falciparum in erythrocytes, SYBR Green DNA, 72 h; series mostly up to 28.7 µM. The procedure, abridged:
as §1

In the next assay the test system is P94_40. The assay is described as above. The conditions noted are these: P. falciparum in erythrocytes, SYBR Green DNA, 72 h; series mostly up to 28.7 µM. The procedure, abridged: as §1
In a further assay the test system is PAD. The description is as above. To be noted: P. falciparum in erythrocytes, SYBR Green DNA, 72 h; series mostly up to 28.7 µM. The procedure, abridged: as §1
A further assay deals with PC15. The assay is described as above. To be noted: P. falciparum in erythrocytes, SYBR Green DNA, 72 h; series mostly up to 28.7 µM. The procedure, abridged:
as §1

The next assay has as its system PC26. The assay is described as above. To be noted: P. falciparum in erythrocytes, SYBR Green DNA, 72 h; series mostly up to 28.7 µM. The method, boiled down:
as §1

Another assay deals with PC49. The assay is described as above. The conditions noted are these: P. falciparum in erythrocytes, SYBR Green DNA, 72 h; series mostly up to 28.7 µM. The procedure, abridged: as §1
In a further assay the test system is SC27B. Described as above. The conditions noted are these: P. falciparum in erythrocytes, SYBR Green DNA, 72 h; series mostly up to 28.7 µM. The procedure, abridged: as §1
The test system of a further assay is TAB109. The assay is described as above. To be noted: P. falciparum in erythrocytes, SYBR Green DNA, 72 h; series mostly up to 28.7 µM. The method, boiled down:
as §1

Another assay has as its system TAB113. The description is as above. The conditions noted are these: P. falciparum in erythrocytes, SYBR Green DNA, 72 h; series mostly up to 28.7 µM. The procedure, abridged:
as §1

The test system of another assay is TAB165. The description is as above. The conditions noted are these: P. falciparum in erythrocytes, SYBR Green DNA, 72 h; series mostly up to 28.7 µM. The procedure, abridged: as §1
For the next assay, the system named is W2. Described as above. The conditions noted are these: P. falciparum in erythrocytes, SYBR Green DNA, 72 h; series mostly up to 28.7 µM. The method, boiled down:
as §1

In the next assay the test system is CRL-7250. As to the kind of experiment: Cytotoxic Profiling of Annotated Libraries Using Quantitative High-Throughput Screening (AID 1296008). On max response: on the % scale 0 is the no-effect control and ±100 the full control effect. To be noted: Five cell lines viability, CellTiter-Glo ATP luminescence, 48-72 h; max response: active compounds read low. The procedure, abridged:
(§2)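 Cytotoxicity was measured as CellTiter-Glo ATP luminescence, read after 10 min at room temperature. Compound treatment of the cells lasted 48 or 72 hr at 37 degrees Celsius in a qHTS format.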
On the technique in general: Cellular ATP, detected with luciferase, serves as a proxy for viable cell number.

The next assay relates to HEK293. Described as above. The conditions noted are these: Five cell lines viability, CellTiter-Glo ATP luminescence, 48-72 h; max response: active compounds read low. The method, boiled down: as §2
For the next assay, the system named is HaCat. The description is as above. The conditions noted are these: Five cell lines viability, CellTiter-Glo ATP luminescence, 48-72 h; max response: active compounds read low. The method, boiled down: as §2
A further assay relates to KB-3-1. The description is as above. The conditions noted are these: Five cell lines viability, CellTiter-Glo ATP luminescence, 48-72 h; max response: active compounds read low. The method, boiled down: as §2
For a further assay, the system named is NIH3T3. The assay is described as above. The conditions noted are these: Five cell lines viability, CellTiter-Glo ATP luminescence, 48-72 h; max response: active compounds read low. The procedure, abridged: as §2
For the next assay, the system named is P93_24. Briefly: qHTS profiling for inhibitors of Plasmodium falciparum proliferation (AID 504749). The conditions noted are these: P. falciparum in erythrocytes, SYBR Green DNA, 72 h; series mostly up to 28.7 µM. The method, boiled down: as §1

Structures are written as SMILES. Where “and” joins values, the source holds several entries; their conditions need not be identical. Equal entries are not always repeated. Inconclusive results are not listed. Values without a mark were called inactive. Calls of active or inactive are those of the source. The call rests on the fitted dose curve; in most records, active means well fitted inhibition curve with a large enough effect; inconclusive means small, poorly fitted or top-dose-only effect; inactive means flat fitted curve, though single readings scatter.
Further: nearly all actives have a fitted effect of over 60% in size.
Potency means the concentration at half of the fitted maximal effect.

As to `CN(CCOc1ccc(NS(C)(=O)=O)cc1)CCc1ccc(NS(C)(=O)=O)cc1`, the Potency result with HB3, in the assay on ICS, with JCK, in the assay with N140, in the assay on P94_40 and with PAD was “inactive” throughout. For the same compound, the Potency result in the assay with PC15, in the assay on PC26, in the assay on PC49, with SC27B, in the assay with TAB109 and in the assay on TAB113 was “inactive” each time. The Potency entry in the assay with TAB165 and with W2 was “inactive” each time. Moreover, the result with CRL-7250, in the assay on HEK293, in the assay on HaCat and with NIH3T3 was inactive. The max response is 2.47% in the assay on HaCat and -3.43% in the assay on KB-3-1.
`Nc1nnc(-c2cccc(Cl)c2Cl)c(N)n1`: the Potency entry in the assay with HB3, in the assay on ICS, in the assay on JCK, in the assay with N140, in the assay with P93_24 and in the assay with P94_40 was “inactive” throughout. Moreover, the Potency entry in the assay on PAD, in the assay with PC15, in the assay on PC26, in the assay on PC49, in the assay on SC27B and in the assay on TAB109 was “inactive” each time. Further, the Potency entry with TAB113, with TAB165 and with W2 was “inactive” throughout. Further, the max response was -7.91% and -8.11% with CRL-7250; -5.08% and 0.349% in the assay with HEK293; 6.78% and 8.12% with KB-3-1. The result in the assay on HaCat and in the assay with NIH3T3 was inactive.
In the case of `O=C1Cc2cc(CCN3CCN(c4nsc5ccccc45)CC3)c(Cl)cc2N1`, the max response is -1.82% and -0.528% in the assay on CRL-7250; -2.23% and 4.15% in the assay with HaCat; 2.45% [middle of 4 runs] in the assay with KB-3-1; -14.8% and 4.36% with NIH3T3. Further, the Potency in the assay on HEK293 was 16.8 µM (active). Moreover, the compound was called inactive in the assay on HaCat and with NIH3T3.
Take `Clc1ccc(C(c2ccccc2Cl)C(Cl)Cl)cc1` (stereo unspecified): the Potency entry in the assay with HB3, with JCK, in the assay with N140, in the assay with P93_24, with P94_40 and in the assay on PAD was “inactive” in each case. Besides, the Potency entry in the assay on PC15, with PC49, with SC27B, with TAB109, with TAB113 and in the assay on TAB165 was “inactive” throughout. For the same compound, the max response in the assay on CRL-7250 was -3.27%; in the assay with HEK293, -1.26%; with HaCat, -1.22%; in the assay with KB-3-1 it was -10.1% and -1.61%; with NIH3T3, -2.6% and -1.15%. Besides, the compound was called inactive in the assay with HaCat.
As for `CN(C)CCOC(c1ccccc1)c1ccccc1`, the Potency result in the assay with HB3, with JCK, in the assay with PAD, in the assay with PC49, in the assay on SC27B and in the assay with TAB113 was “inactive” throughout. In addition, the Potency with W2 is 953 nM (active). The max response with CRL-7250 was -3.47% and -12.2%; in the assay with KB-3-1, 4.19% and -2.75%. The result with HEK293, with HaCat, in the assay with KB-3-1 and in the assay with NIH3T3 was inactive.
For the compound `CS(=O)(=O)CCNCc1ccc(-c2ccc3ncnc(Nc4ccc(OCc5cccc(F)c5)c(Cl)c4)c3c2)o1`, the Potency entry in the assay with HB3, in the assay on ICS, in the assay with JCK, with N140, in the assay on P93_24 and in the assay on P94_40 was “inactive” each time. The Potency result in the assay on PAD, in the assay on PC15, with PC26, in the assay with PC49, in the assay with SC27B and with TAB109 was “inactive” throughout. The Potency entry with TAB113, in the assay with TAB165 and in the assay on W2 was “inactive” each time. The call with CRL-7250 was inactive. The Potency in the assay with HEK293 was 4.18 µM (active) and 6.68 µM (active) and 9.2 µM (active); in the assay with HaCat, 46.9 nM (active) and 266 nM (active). Also, the max response with KB-3-1 was 0.0192%; in the assay on NIH3T3 it was -52.4%.
With `NS(=O)(=O)c1cc2c(cc1Cl)NCNS2(=O)=O`, the Potency result with HB3, with ICS, in the assay with JCK, with N140, in the assay on P93_24 and in the assay with P94_40 was “inactive” in each case. The Potency result in the assay with PAD, in the assay on PC15, with PC26, in the assay on PC49, with SC27B and with TAB109 was “inactive” throughout. The Potency entry in the assay with TAB113, in the assay on TAB165 and in the assay on W2 was “inactive” in each case. Besides, the outcome in the assay with CRL-7250, in the assay with HEK293 and with HaCat was inactive. Also, the max response in the assay with HaCat was 0.753%; in the assay with KB-3-1, 23% and 9.86%; in the assay on NIH3T3 it was -2.86% and -1.17%.
Turning to `CN1C2CCC1CC(OC(=O)C(CO)c1ccccc1)C2` (stereo unspecified), the max response was -10.2% in the assay with CRL-7250, 0.412% with HEK293, 0.626% in the assay on KB-3-1 and -0.822% in the assay with NIH3T3. Besides, the call with HaCat was inactive.
Regarding `Cc1ccc(C(=O)Nc2ccc(S(=O)(=O)O)c3cc(S(=O)(=O)O)cc(S(=O)(=O)O)c23)cc1NC(=O)c1cccc(NC(=O)Nc2cccc(C(=O)Nc3cc(C(=O)Nc4ccc(S(=O)(=O)O)c5cc(S(=O)(=O)O)cc(S(=O)(=O)O)c45)ccc3C)c2)c1`, the Potency entry in the assay with HB3, in the assay with ICS, in the assay with JCK, in the assay on N140, in the assay on P93_24 and with P94_40 was “inactive” throughout. Also, the Potency entry in the assay with PAD, in the assay on PC15, with PC26, in the assay with PC49, with SC27B and in the assay on TAB113 was “inactive” in each case. The Potency result in the assay with TAB165 and in the assay on W2 was “inactive” throughout. Also, the max response was 0.897% in the assay with CRL-7250; 9.63% and 6.6% in the assay on KB-3-1; -7.7% in the assay with NIH3T3. For the same compound, the compound was called inactive in the assay with HEK293, with HaCat and in the assay with NIH3T3.
As to `CCOC(=O)Nc1ccc(NCc2ccc(F)cc2)nc1N`, the Potency is 8.91 µM (active) in the assay on HB3; 6.31 µM (active) with ICS; 14.1 µM (active) in the assay on JCK; 10 µM (active) in the assay on N140; 10 µM (active) with PAD; 19 µM (active) with PC26. In addition, the Potency in the assay with SC27B was 10 µM (active); with TAB109, 10 µM (active); with TAB113 it was 11.2 µM (active); with TAB165, 10 µM (active); in the assay with W2 it was 3790 nM (active). Further, the max response was -7.5% and -7.01% in the assay on CRL-7250; -4.26% in the assay on HEK293; -2.04% and -3.24% in the assay with HaCat; -2.17% and -13.9% and -5.9% in the assay with KB-3-1; 4.91% in the assay with NIH3T3. In addition, in the assay on NIH3T3, the compound was classed as inactive.

Values taken from PubChem BioAssay (NCATS).
